From the supplement of paper PMC3334620
In all, about 33,000 sequences were measured (“E-score (-0.5 to 0.5)”: median about -0.013, highest 2% from about 0.3 on). Many of the other results were omitted from the sample, so the highest values are more common in it than they were.

target: T1, Msn1 (UniProt P22148); test: PBM E-score (8-mer binding enrichment) (E-score (-0.5 to 0.5)); higher = stronger / more preferred TF binding; settings: protein concentration: 200 nM; construct: GST-full length
T1 sequence: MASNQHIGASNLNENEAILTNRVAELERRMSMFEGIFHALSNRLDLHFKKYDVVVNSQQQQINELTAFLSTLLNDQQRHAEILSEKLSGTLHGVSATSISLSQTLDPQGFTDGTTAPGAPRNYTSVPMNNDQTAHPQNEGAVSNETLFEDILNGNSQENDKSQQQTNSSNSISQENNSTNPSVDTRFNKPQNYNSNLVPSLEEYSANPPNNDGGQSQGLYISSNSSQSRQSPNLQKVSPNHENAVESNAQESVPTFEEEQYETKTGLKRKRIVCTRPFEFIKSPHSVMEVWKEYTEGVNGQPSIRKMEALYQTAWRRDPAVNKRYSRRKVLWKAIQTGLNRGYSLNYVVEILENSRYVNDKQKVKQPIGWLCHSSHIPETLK
Experimental: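 Universal 'all 10-mer' protein binding microarrays (Agilent AMADID 015681) probed with GST-tagged S. cerevisiae TFs (full-length or DBD) made by in vitro transcription/translation (PURExpress), about 100-200 nM. Bound TF was detected with fluorescent anti-GST. Each ungapped 8-mer (which stands for itself and its reverse complement) is scored by the PBM enrichment score (E-score), a modified Wilcoxon-Mann-Whitney statistic from -0.5 to +0.5, computed with the Universal PBM Analysis Suite. Scale: above 0.35 generally sequence-specific binding.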

In order of falling “PBM E-score” value:
1. AGATGTCC  0.477
2. CTATGTCC  0.461
3. AATGTCAT  0.46
4. GTGGGACA  0.455
5. TCCGGACA  0.453
6. ATGTCATA  0.448
7. CTGGGACA  0.444
8. CGATGTCC  0.436
9. ATGGGACA  0.429
10. CCCGGACA  0.425
11. ATGTCATG  0.411
12. GCAAGGAC  0.395
13. AAAGACAT  0.387
14. AATGTCAC  0.381
15. GACACGGA  0.369
16. ATAAGGAC  0.369
17. CAAGACAA  0.367
18. AATGTACT  0.364
19. GAAGACAA  0.36
20. CGTATGTC  0.359
21. ACAAGGAC  0.358
22. GCCGGACA  0.357
23. AGTATGTC  0.353
24. ATGTCATC  0.341
25. GACACGCC  0.324
26. ACAGGGAC  0.324
27. CAAGATAA  0.324
28. ATGTCAAA  0.323
29. AATGTATA  0.323
30. ATTGTGTC  0.314
31. AATGTACC  0.311
32. AGATGTCA  0.309
33. GTCACGGA  0.308
34. ACCGGACA  0.306
35. GGATGTCA  0.305
36. CTTGTGTC  0.304
37. TACACGGA  0.303
38. AATGTACA  0.294
39. GTGTCATA  0.292
40. AATGTACG  0.274
41. GTAAGGAC  0.268
42. AATGTCAG  0.254
43. TCCGGAAA  0.248
44. ACGTCATA  0.235
45. ATGTCAAG  0.217
46. CGCCGGCG  0.204
47. GACACGCA  0.198
48. GACACGGC  0.197
49. ATGTCAGC  0.194
50. AATGTAAT  0.193
51. ACACACCA  0.183
52. TCATCCGA  0.183
53. CAAGACAC  0.183
54. GAAGACAC  0.181
55. ACAAGGAA  0.178
56. CGATGTAC  0.169
57. GCAGGGAC  0.163
58. ATAAGGAT  0.161
59. CCAAGGAC  0.16
60. AGTCTCCG  0.159
61. ATGTCAGG  0.158
62. GTACCTGA  0.149
63. CGTATGTA  0.148
64. CATGTATA  0.141
65. ATTGTGTA  0.14
66. AAAGATAA  0.14
67. ATCACGGA  0.136
68. AACAGAGT  0.128
69. TAGCAAAA  0.124
70. AACCTAAA  0.121
71. AGAAAACT  0.116
72. CTTGTGTA  0.114
73. AGGTAACA  0.113
74. AGTGTCAT  0.112
75. CTATGTTC  0.103
76. AGATGTAA  0.102
77. GTGTCAAA  0.096
78. CGTGTGTC  0.0945
79. CTCACGGA  0.0943
80. CACCGGTA  0.0943
81. CTGTCATA  0.0936
82. ACTATACC  0.0929
83. GTCTGTGA  0.0908
84. ATAAATGG  0.0876
85. GCCGGAGA  0.0857
86. AATGGGAC  0.0849
87. CGACGCCG  0.0839
88. AAAGACTT  0.0779
89. CGATGTCA  0.0775
90. CGTATGGC  0.0738
91. CTGTCATC  0.0737
92. AAAGACCT  0.0725
93. ACCGGACT  0.0676
94. CAAGACAG  0.0634
95. TCCGGAGA  0.0632
96. CCAGCAAA  0.06
97. CTGAAAGC  0.0584
98. CAGAATGA  0.0577
99. CTCCAGTA  0.057
100. ATCACAGC  0.053
101. CCCAACGC  0.0471
102. CTGTCAAA  0.0466
103. AGATGTTC  0.0457
104. CCGTGAAC  0.0411
105. CTCTACGA  0.0394
106. AGTATGTG  0.0347
107. ATAAGAGC  0.0327
108. ATCTTGAG  0.0323
109. CGCAGACG  0.0312
110. AAATGAGT  0.0295
111. TAAGATAA  0.0274
112. CGTCCCGC  0.0266
113. ACTGTCAT  0.0249
114. AGAGATAT  0.0248
115. GGTGAGAC  0.0221
116. AAAGCACG  0.0204
117. AACAGCGT  0.0185
118. AGATGTCG  0.0151
119. ACAAGGAG  0.0113
120. ACTGTCAC  0.00673
121. ATGGGACC  0.00395
122. CCTGTTGA  -0.00042
123. ACTGTACT  -0.00421
124. CCACCCAG  -0.0137
125. ACCGCAAG  -0.0142
126. AGTATGTA  -0.0186
127. ATTGTGTG  -0.0187
128. GTTTGCCA  -0.0238
129. ACCGGACG  -0.0239
130. AAGGTCCA  -0.0265
131. AATACCTG  -0.0275
132. CACGCTAG  -0.0343
133. GACCGTGA  -0.0454
134. CGATGTTC  -0.0457
135. GGCGAGGA  -0.0575
136. AAGTCGCT  -0.0636
137. CGAGCTAG  -0.0663
138. GGATGTTA  -0.0664
139. AGATGTGA  -0.0694
140. CTATGTGC  -0.0695
141. CACTAGCA  -0.0794
142. GCCGGACC  -0.0867
143. AAAAAAGC  -0.0879
144. CGTTGGAA  -0.0918
145. GAGACCTA  -0.0946
146. GTGGGATA  -0.0948
147. GAAGACCA  -0.102
148. CCTGAACG  -0.104
149. GATGTATA  -0.11
150. CCCGGACC  -0.11
151. AGCGCAGC  -0.115
152. AGAACTCT  -0.119
153. AACACGCC  -0.12
154. GCAAGGAA  -0.122
155. CCTGCCAA  -0.125
156. ATCACTAC  -0.126
157. ATGCTACC  -0.126
158. AATGGAGC  -0.132
159. AGAAGCTA  -0.135
160. ACTTGCCT  -0.136
161. AACGCTAC  -0.137
162. ACAGGGAT  -0.147
163. CCCGGACG  -0.156
164. GAACAGGC  -0.164
165. AGGTCGCC  -0.164
166. AATGGCCT  -0.164
167. ACTCGAAG  -0.168
168. ACAGTGCG  -0.181
169. AGAGGTTG  -0.182
170. ATGGGACG  -0.188
171. CTGGGAAA  -0.203
172. CAGTGCTC  -0.259
173. CTGGGACC  -0.269
174. CTCCTTCA  -0.3
175. ATGGTGGG  -0.316
176. GTGGGAGA  -0.317
177. GCTCCCTA  -0.334
